Consider seven compounds from PubChem BioAssay (NCI).

The panel holds about 79,000 compounds, 15% with a hit somewhere; the sample as a whole holds those more often. Unmarked numbers belong to inactive results. Activity calls are given as the source filed them. Rule as the data show it: active = growth inhibition above about 70%; inactive = the rest.

A short description of test [1]: NCI Yeast Anticancer Drug Screen. Data for the rad50 strain (AID 155).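 Also: 0% = growth of vehicle-only cultures of the same strain.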 The settings on record: S. cerevisiae rad50 strain growth inhibition, active compounds read high. The method in brief:
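Compounds were tested on a yeast strain with an engineered DNA damage repair alteration; the reported value is growth inhibition normalised to vehicle treatment.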

The nature of test [2]: NCI Yeast Anticancer Drug Screen. Data for the mec2-1 strain (AID 157). The note with it: S. cerevisiae mec2-1 strain, active compounds read high. The procedure, abridged: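 Mutant yeast (mec2-1) grown with compound; growth inhibition relative to vehicle control reported.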
Test [3] can be described thus: NCI Yeast Anticancer Drug Screen. Data for the sgs1 mgt1 strain (AID 161).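 Also: 0% = growth of cultures given vehicle only.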 The settings on record: S. cerevisiae sgs1 mgt1 strain, active compounds read high. The procedure, abridged:
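Yeast cells carrying a defined DNA-repair defect were exposed to test compounds. Growth inhibition was measured relative to vehicle-treated controls.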

Test [4] is described as follows: NCI Yeast Anticancer Drug Screen. Data for the cln2 rad14 strain (AID 165).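 Also: 0% = growth equal to vehicle treated cultures.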 The settings on record: S. cerevisiae cln2 rad14 strain, active compounds read high. The procedure, abridged: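 Readout is yeast growth inhibition versus vehicle-treated controls, using a strain with cln2 and rad14 alterations exposed to compound.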
A short description of test [5]: NCI Yeast Anticancer Drug Screen. Data for the bub3 strain (AID 167). The note with it: S. cerevisiae bub3 mutant strain, active compounds read high. The procedure, abridged:
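Growth of a checkpoint-deficient yeast mutant is measured after compound exposure. Values represent inhibition relative to vehicle.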

Test [6] in a line: NCI Yeast Anticancer Drug Screen. Data for the mlh1 rad18 strain (AID 175). The settings on record: S. cerevisiae mlh1 rad18 strain growth inhibition, active compounds read high. The procedure, abridged: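 Genetically defined yeast (DNA repair-deficient) exposed to compounds; growth inhibition determined relative to vehicle.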
Where [7] appears, read: at 5.0 µM (retest, dose inferred, filed as 0.5).
The mark [8] stands for this setting: at 50.0 µM (retest, dose inferred, filed as 5.0).

In the case of `COc1cc(Nc2ccc(Oc3ccc(O)cc3)cc2)c2ncccc2c1`, the growth inhibition in test [1] (setting [7]) is 6%; in test [1] (setting [8]), 31%; in test [1] (at 50.0 µM) it was 42.5%; in test [2] (setting [7]), -12%; in test [2] (setting [8]) it was 51%; in test [2] (at 50.0 µM) it was 53.1%. For the same compound, the growth inhibition was -12% in test [3] (setting [7]); 34% in test [3] (setting [8]); 22.4% in test [3] (at 50.0 µM); 2% in test [4] (setting [7]); 22% in test [4] (setting [8]); 57.4% in test [4] (at 50.0 µM). The growth inhibition in test [5] (setting [7]) was -9%; in test [5] (setting [8]), 5%; in test [5] (at 50.0 µM), 7.85%; in test [6] (setting [7]) it was 14%; in test [6] (setting [8]), 59%; in test [6] (at 50.0 µM), 76% (active).

For the compound `CCCC(CC)c1cc(O)c(O)cc1C(CC)CCC` (stereo unspecified), the growth inhibition was 1% in test [1] (setting [7]); 56% in test [1] (setting [8]); 73% (active) in test [1] (at 50.0 µM); -18% in test [2] (setting [7]); 33% in test [2] (setting [8]); 69.5% in test [2] (at 50.0 µM). Also, the growth inhibition in test [3] (setting [7]) is 9%; in test [3] (setting [8]), 29%; in test [3] (at 50.0 µM), 43.9%; in test [4] (setting [7]) it was -5%; in test [4] (setting [8]), 70% (active); in test [4] (at 50.0 µM) it was 79.8% (active). Moreover, the growth inhibition is -9% in test [5] (setting [7]); 54% in test [5] (setting [8]); 65.8% in test [5] (at 50.0 µM); 6% in test [6] (setting [7]); 62% in test [6] (setting [8]); 77.8% (active) in test [6] (at 50.0 µM).

`N#CC#Cc1cccc(C#CC#N)c1`: the growth inhibition in test [1] (setting [7]) was 98% (active); in test [1] (setting [8]) it was 98% (active); in test [1] (at 50.0 µM), 98% (active); in test [2] (setting [7]), 99% (active); in test [2] (setting [8]), 99% (active); in test [2] (at 50.0 µM) it was 98.9% (active). For the same compound, the growth inhibition in test [3] (setting [7]) was 99% (active); in test [3] (setting [8]), 99% (active); in test [3] (at 50.0 µM) it was 50%; in test [4] (setting [7]), 99% (active); in test [4] (setting [8]), 98% (active); in test [4] (at 50.0 µM), 98.8% (active). Moreover, the growth inhibition was 98% (active) in test [5] (setting [7]); 98% (active) in test [5] (setting [8]); 98.9% (active) in test [5] (at 50.0 µM); 99% (active) in test [6] (setting [7]); 98% (active) in test [6] (setting [8]); 99.2% (active) in test [6] (at 50.0 µM).

`O=C1CC2(CCCC2)C(=O)N1c1ccc(N2C(=O)CC3(CCCC3)C2=O)cc1`: the growth inhibition in test [1] (setting [7]) is 3%; in test [1] (setting [8]) it was -10%; in test [1] (at 50.0 µM) it was -11.8%; in test [2] (setting [7]) it was -3%; in test [2] (setting [8]) it was -12%; in test [2] (at 50.0 µM), 6.95%. For the same compound, the growth inhibition is -1% in test [3] (setting [7]); -7% in test [3] (setting [8]); -22.4% in test [3] (at 50.0 µM); -5% in test [4] (setting [7]); -7% in test [4] (setting [8]); 44.1% in test [4] (at 50.0 µM). Also, the growth inhibition in test [5] (setting [7]) is 0%; in test [5] (setting [8]) it was -4%; in test [5] (at 50.0 µM), -0.9%; in test [6] (setting [7]) it was 1%; in test [6] (setting [8]) it was -5%; in test [6] (at 50.0 µM), -11.7%.

In the case of `Cc1ccc(C)c2c3c([nH]c12)-c1ccccc1CC3`, the growth inhibition in test [1] (setting [7]) is 1%; in test [1] (setting [8]), 3%; in test [1] (at 50.0 µM), 98.5% (active); in test [2] (setting [7]) it was -3%; in test [2] (setting [8]) it was 2%; in test [2] (at 50.0 µM) it was 92.8% (active). Moreover, the growth inhibition in test [3] (setting [7]) is -4%; in test [3] (setting [8]), 10%; in test [3] (at 50.0 µM) it was 83.5% (active); in test [4] (setting [7]) it was -1%; in test [4] (setting [8]), 7%; in test [4] (at 50.0 µM), 80% (active). In addition, the growth inhibition was 0% in test [5] (setting [7]); 4% in test [5] (setting [8]); 96.7% (active) in test [5] (at 50.0 µM); 6% in test [6] (setting [7]); 9% in test [6] (setting [8]); 94.8% (active) in test [6] (at 50.0 µM).

As to `CN1CCN(CCCN)CC1`, the growth inhibition in test [1] (setting [7]) was -8%; in test [1] (setting [8]) it was 8%; in test [1] (at 50.0 µM) it was 3.7%; in test [2] (setting [7]), -3%; in test [2] (setting [8]) it was -25%; in test [2] (at 50.0 µM) it was 25.1%. Besides, the growth inhibition in test [3] (setting [7]) was -4%; in test [3] (setting [8]), -3%; in test [3] (at 50.0 µM), -29.9%; in test [4] (setting [7]), 4%; in test [4] (setting [8]), -4%; in test [4] (at 50.0 µM) it was 29.9%. The growth inhibition in test [5] (setting [7]) was 17%; in test [5] (setting [8]) it was -14%; in test [5] (at 50.0 µM) it was -18%; in test [6] (setting [7]) it was -2%; in test [6] (setting [8]) it was 5%; in test [6] (at 50.0 µM), 11.1%.

With `CCCCCC(Oc1ccc(Cl)cc1)C(=O)O` (stereo unspecified), the growth inhibition in test [1] (setting [7]) was 2%; in test [1] (setting [8]), 84% (active); in test [1] (at 50.0 µM), 81.7% (active); in test [2] (setting [7]) it was 2%; in test [2] (setting [8]), 83% (active); in test [2] (at 50.0 µM), 58.5%. The growth inhibition in test [3] (setting [7]) was 3%; in test [3] (setting [8]), 85% (active); in test [3] (at 50.0 µM), 80.2% (active); in test [4] (setting [7]) it was -1%; in test [4] (setting [8]), 87% (active); in test [4] (at 50.0 µM), 75.5% (active). The growth inhibition in test [5] (setting [7]) is 7%; in test [5] (setting [8]), 87% (active); in test [5] (at 50.0 µM) it was 71.5% (active); in test [6] (setting [7]), -15%; in test [6] (setting [8]) it was 89% (active); in test [6] (at 50.0 µM) it was 83.2% (active).
